Data taken from PubChem BioAssay (NCATS).
“And” between values parts separate entries of the source, which are not always exact repeats. Equal values may be shown once. Results filed as inconclusive are left out. Some structures have more than one record in an assay (separate samples or runs), and their calls can disagree. The source made the active and inactive calls. Calls come from the whole dose curve; as a rule, active = well fitted inhibition curve with a large enough effect; inconclusive = small, poorly fitted or top-dose-only effect; inactive = flat fitted curve, though single readings scatter.

Tests used:
CRL-7250 = normal cell line; test: Cytotoxic Profiling of Annotated Libraries Using Quantitative High-Throughput Screening (AID 1296008); details: Five cell lines viability, CellTiter-Glo ATP luminescence, 48-72 h; max response: stronger effect = lower value; for max response: % is set by controls: 0 for no effect and ±100 for the full control effect
Summary of the method: (§1)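 Compounds were pin-transferred onto cells and incubated 48 or 72 hr at 37 degree Celsius, 95% humidity. CellTiter-Glo was added, plates sat 10 min at room temperature, then ATP-coupled luminescence was imaged as the viability read-out.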

HaCat [1] = test: as above; details: Five cell lines viability, CellTiter-Glo ATP luminescence, 48-72 h; max response: stronger effect = lower value
Summary of the method: as §1

HACAT [2] = test: qHTS assay to identify novel small-molecules to repurpose for Merkel cell carcinoma treatment (AID 1296009); details: MCC and control cell lines, CellTiter-Glo viability, 72 h; at 44.8 µM (top of the series) unless noted
Summary of the method: (§2)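 qHTS format: cells treated with library compounds in DMSO across 8 (NPC) or 11 (MIPE) concentrations. Readout after 72 hr at 37 degree celsius was CellTiter-Glo luminescence.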

MCC-13 = test: as above; details: MCC and control cell lines, CellTiter-Glo viability, 72 h; series mostly up to 46 µM
Summary of the method: as §2

MCC-26 = test: as above; details: MCC and control cell lines, CellTiter-Glo viability, 72 h; series mostly up to 46 µM
Summary of the method: as §2

MKL-1 = test: as above; details: MCC and control cell lines, CellTiter-Glo viability, 72 h; series mostly up to 46 µM
Summary of the method: as §2

MKL-2 = test: as above; details: MCC and control cell lines, CellTiter-Glo viability, 72 h; series mostly up to 46 µM
Summary of the method: as §2

PAD = test: qHTS profiling for inhibitors of Plasmodium falciparum proliferation (AID 504749); details: P. falciparum in erythrocytes, SYBR Green DNA, 72 h; series mostly up to 28.7 µM
Summary of the method: (§3)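 Parasite proliferation within erythrocytes, 72 h exposure. Endpoint: SYBR Green I fluorescence after overnight lysis at room temperature. Controls: 0.29 uM artemisinin, DMSO.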

PC15 = test: as above; details: P. falciparum in erythrocytes, SYBR Green DNA, 72 h; series mostly up to 28.7 µM
Summary of the method: as §3

PC26 = test: as above; details: P. falciparum in erythrocytes, SYBR Green DNA, 72 h; series mostly up to 28.7 µM
Summary of the method: as §3

TAB109 = test: as above; details: P. falciparum in erythrocytes, SYBR Green DNA, 72 h; series mostly up to 28.7 µM
Summary of the method: as §3

TAB113 = test: as above; details: P. falciparum in erythrocytes, SYBR Green DNA, 72 h; series mostly up to 28.7 µM
Summary of the method: as §3

W2 = test: as above; details: P. falciparum in erythrocytes, SYBR Green DNA, 72 h; series mostly up to 28.7 µM
Summary of the method: as §3

HEK293 = test: Cytotoxic Profiling of Annotated Libraries Using Quantitative High-Throughput Screening (AID 1296008); details: Five cell lines viability, CellTiter-Glo ATP luminescence, 48-72 h; max response: stronger effect = lower value; for max response: % is set by controls: 0 for no effect and ±100 for the full control effect
Summary of the method: as §1

KB-3-1 = test: as above; details: Five cell lines viability, CellTiter-Glo ATP luminescence, 48-72 h; max response: stronger effect = lower value
Summary of the method: as §1

NIH3T3 = test: as above; details: Five cell lines viability, CellTiter-Glo ATP luminescence, 48-72 h; max response: stronger effect = lower value
Summary of the method: as §1

HEK293T = test: qHTS assay to identify novel small-molecules to repurpose for Merkel cell carcinoma treatment (AID 1296009); details: MCC and control cell lines, CellTiter-Glo viability, 72 h; at 44.8 µM (top of the series)
Summary of the method: as §2

PC49 = test: qHTS profiling for inhibitors of Plasmodium falciparum proliferation (AID 504749); details: P. falciparum in erythrocytes, SYBR Green DNA, 72 h; series mostly up to 28.7 µM
Summary of the method: as §3

SC27B = test: as above; details: P. falciparum in erythrocytes, SYBR Green DNA, 72 h; series mostly up to 28.7 µM
Summary of the method: as §3

TAB165 = test: as above; details: P. falciparum in erythrocytes, SYBR Green DNA, 72 h; series mostly up to 28.7 µM
Summary of the method: as §3
Note: nearly all actives have a fitted effect of over 60% in size.
Potency is the fitted concentration of half-maximal effect.

N#CC[C@H](C1CCCC1)n1cc(-c2ncnc3[nH]ccc23)cn1
inactive: max response (CRL-7250) -20.9% and 3.07% | max response (HaCat [1]) 0.777% | outcome (HaCat [1]) | outcome (HACAT [2]) | Potency (MCC-13) | Potency (MCC-26) | Potency (MKL-1) | Potency (MKL-2)

CN1CCN(CCCN2c3ccccc3Sc3ccc(C(F)(F)F)cc32)CC1
inactive: Potency (TAB113) | outcome (HEK293) | max response (HaCat [1]) -7.86% | outcome (HaCat [1]) | max response (KB-3-1) -5.37% | outcome (KB-3-1) | max response (NIH3T3) -0.173% | outcome (HACAT [2]) | outcome (HEK293T) | Potency (MCC-13) | Potency (MCC-26) | Potency (MKL-1)
active: Potency (PAD) 12.6 µM | Potency (PC15) 10 µM | Potency (PC26) 13.5 µM | Potency (TAB109) 11.2 µM | Potency (W2) 4.78 µM | Potency (HEK293) 23.7 µM
10.6 µM (active) and inactive: Potency (MKL-2)

COc1nc(-c2ccc3c(c2)OCO3)n(-c2ccc(NC(=O)CSc3ccccc3)cc2)n1
inactive: max response (CRL-7250) -34% | outcome (HaCat [1]) | max response (KB-3-1) -3.01% and -18.6% | max response (NIH3T3) -26.7% | outcome (HACAT [2]) | Potency (MCC-13) | Potency (MKL-1) | Potency (MKL-2)

CCOC(=O)N[C@@H]1CC[C@@H]2[C@@H](C1)C[C@H]1C(=O)O[C@H](C)[C@H]1[C@@H]2C=Cc1ccc(-c2cccc(F)c2)cn1
active: Potency (MKL-2) 20.9 µM
inactive: max response (CRL-7250) -6.96% | max response (NIH3T3) -8.03% | Potency (MCC-13) | Potency (MCC-26) | Potency (MKL-1)

CC1(C)CNc2cc(NC(=O)c3cccnc3NCc3ccncc3)ccc21
inactive: max response (HEK293) -29.2% | outcome (HaCat [1]) | max response (KB-3-1) 3.54% and 4.82% | max response (NIH3T3) -1.33% | outcome (HACAT [2]) | Potency (MCC-13) | Potency (MCC-26) | Potency (MKL-1) | Potency (MKL-2)
active: Potency (HEK293) 5.8 µM | Potency (NIH3T3) 10.3 µM

COCC(=O)NCC=Cc1ccc2ncnc(Nc3ccc(Oc4ccc(C)nc4)c(C)c3)c2c1
active: Potency (CRL-7250) 23.5 µM | Potency (HEK293) 13.2 µM
inactive: max response (NIH3T3) -10.3% | Potency (MCC-26) | Potency (MKL-1)

Cn1cnc2c(F)c(Nc3ccc(Br)cc3Cl)c(C(=O)NOCCO)cc21
inactive: max response (HEK293) -14.9% | max response (KB-3-1) -17.4% and -1.76% | Potency (MCC-26) | Potency (MKL-1) | Potency (MKL-2)
active: Potency (HEK293) 1.32 µM | Potency (HaCat [1]) 1.48 µM | Potency (KB-3-1) 9.35 µM | Potency (NIH3T3) 4.18 µM

Clc1ccc(Nc2nnc(Cc3ccncc3)c3ccccc23)cc1
active: Potency (TAB165) 12.6 µM
inactive and 13.3 µM (active): Potency (MKL-2)
inactive: Potency (PC15) | Potency (PC26) | Potency (PC49) | Potency (SC27B) | Potency (TAB109) | Potency (TAB113) | max response (CRL-7250) 1.53% and -11.9% and 0.195% | max response (HaCat [1]) -5.86% | outcome (HaCat [1]) | max response (KB-3-1) -8.03% and 60.3% | max response (NIH3T3) -1.18% and -1.64% | outcome (HACAT [2]) | Potency (MCC-13) | Potency (MCC-26)

Cc1ccccc1C(OCCN(C)C)c1ccccc1 (stereo not drawn)
inactive: Potency (PAD) | Potency (PC49) | outcome (CRL-7250) | max response (KB-3-1) 4.24% and -3.9% | outcome (KB-3-1) | max response (NIH3T3) -2.58% and 4.52% | outcome (HACAT [2]) | Potency (MCC-13) | Potency (MCC-26) | Potency (MKL-1) | Potency (MKL-2)
active: Potency (TAB165) 7.94 µM | Potency (W2) 4.26 µM

Cc1ccc(-n2nc(C(C)(C)C)cc2NC(=O)Nc2ccc(OCCN3CCOCC3)c3ccccc23)cc1
inactive and 23.7 µM (active): Potency (MKL-1)
active: Potency (MKL-2) 18.8 µM
inactive: max response (CRL-7250) 1.93% and -9.63% | outcome (KB-3-1) | max response (NIH3T3) -5.48% | outcome (HACAT [2]) | Potency (MCC-13) | Potency (MCC-26)

CCOc1ccn(-c2ccc(F)cc2)c(=O)c1C(=O)Nc1ccc(Oc2ccnc(N)c2Cl)c(F)c1
inactive: max response (CRL-7250) -27.8% | Potency (MCC-13) | Potency (MCC-26) | Potency (MKL-1) | Potency (MKL-2)
active: Potency (HEK293) 26.4 µM | Potency (KB-3-1) 13.2 µM

CN(C)c1ccc(Nc2nc(N)n(C(=O)c3c(F)cccc3F)n2)cc1
inactive: max response (CRL-7250) 4.97% | Potency (MKL-2)
active: Potency (NIH3T3) 10.5 µM

CCCCCCCc1ccc(CCc2cccc(O)c2C(=O)O)cc1
inactive: max response (CRL-7250) -0.808% | outcome (HaCat [1]) | outcome (HACAT [2]) | Potency (MCC-13) | Potency (MCC-26) | Potency (MKL-1) | Potency (MKL-2)

Nc1cccc(S(=O)(=O)N2CCCN(S(=O)(=O)c3ccc4c(c3)OCCO4)CC2)c1
inactive: max response (CRL-7250) 0.264% | max response (HaCat [1]) -12.2% | max response (KB-3-1) -7.85% | max response (NIH3T3) -8.98% | Potency (MCC-13) | Potency (MCC-26) | Potency (MKL-1) | Potency (MKL-2)
